Experimental findings from PubChem BioAssay AID1220 (Sanford-Burnham Center for Chemical Genomics, 2008) are described below.

About 1,300 (0.68%) of roughly 190,000 compounds were called active. No stated cut-off is given here; in the data, active means inhibition above about 50%; inactive means the rest. For the sample, actives were picked, then their nearest neighbours and some compounds at random.

The target of the test is Mannose-6-phosphate isomerase (Homo sapiens) (UniProt P34949). Description: human PMI inhibitors, high substrate, primary screen, biochemical, fluorescence intensity, high mannose 6-phosphate (AID 1220). The note with it: recombinant PMI enzyme, coupled fluorescence intensity; at 20 µM; active compounds read high.
Sequence of Mannose-6-phosphate isomerase (Homo sapiens) (P34949 whole entry, looked up): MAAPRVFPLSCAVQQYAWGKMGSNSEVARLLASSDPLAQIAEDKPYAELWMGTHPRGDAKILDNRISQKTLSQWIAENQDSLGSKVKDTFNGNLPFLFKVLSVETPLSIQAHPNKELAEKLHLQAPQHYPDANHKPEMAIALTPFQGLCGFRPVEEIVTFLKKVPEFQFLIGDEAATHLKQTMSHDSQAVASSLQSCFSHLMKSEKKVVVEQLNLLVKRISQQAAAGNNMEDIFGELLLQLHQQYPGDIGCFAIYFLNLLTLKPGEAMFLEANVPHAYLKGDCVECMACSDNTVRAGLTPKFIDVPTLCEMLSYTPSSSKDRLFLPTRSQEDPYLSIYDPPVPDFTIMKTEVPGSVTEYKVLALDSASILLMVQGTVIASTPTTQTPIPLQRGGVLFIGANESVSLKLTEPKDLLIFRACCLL
In general, inhibition refers to the relative decrease from the control value, in per cent. As for `O=C(Nc1cccnc1)C1CCCN(S(=O)(=O)c2ccccc2)C1` (stereo unspecified), the inhibition was -2% (inactive).

For the molecule `CCOC1(NC(=O)c2ccccc2)C(C)=CC(=O)C=C1C`, the inhibition is 49.2% (inactive).

`O=C(CNC(=O)C1COc2ccccc2O1)N/N=C\c1cccc(O)c1` (stereo unspecified): the inhibition is -10.8% (inactive).

Consider `COC(=O)C1=C(C)OC(N)=C(C#N)C1c1cccnc1` (stereo unspecified), for which the inhibition is 0.3% (inactive).

In the case of `Cc1ccc(O)c(N=CC2=C(O)c3ccccc3C2=O)c1`, the inhibition is 15.3% (inactive).

In the case of `Cc1ccc(CCNC(=O)C2CCCN(C(=O)N(C)C)C2)cc1` (stereo unspecified), the inhibition is -6.4% (inactive).

For `CCOC(=O)C1CCN(c2c(NCc3ccc(C(=O)N(C)Cc4ccccc4)cc3)c(=O)c2=O)CC1`, the inhibition is -6.2% (inactive).

Consider `CCC(=O)Nc1cc(C(C)C)c(O)cc1C`, for which the inhibition was -2.4% (inactive).

Turning to `COC(=O)c1ccc2c(c1)NC(=O)CS2`, the inhibition is -9.2% (inactive).

For the molecule `COc1cc(NS(=O)(=O)c2ccc(C)cc2)c2ncccc2c1`, the inhibition was 32.6% (inactive).

In the case of `CO[C@H]1C=CO[C@@]2(C)Oc3c(C)c(O)c4c(O)c(c5c(nc6cc(C)ccn65)c4c3C2=O)NC(=O)C(C)=CC=C[C@H](C)[C@H](O)[C@@H](C)[C@@H](O)[C@@H](C)[C@H](OC(C)=O)[C@@H]1C`, the inhibition is 32.2% (inactive).

For the molecule `Cc1cc(NCCCn2ccnc2)n2nc(-c3ccc(F)cc3)cc2n1`, the inhibition is -14.3% (inactive).

In the case of `CCOc1ncccc1C(=O)OCC(=O)c1cc(C)n(Cc2ccco2)c1C`, the inhibition was 12.1% (inactive).

As to `O=C(CCc1ccccc1)NNc1cc(N2CCCCC2)nc(N2CCCCC2)n1`, the inhibition is 53.4% (active).

With `COc1ccccc1-c1nc2ccccc2nc1-c1ccccc1`, the inhibition is 12.5% (inactive).

As to `O=S(=O)(Nc1ccc(N2CCCCC2)cc1)c1ccccc1`, the inhibition was 0.6% (inactive).

With `OC1CCCN(Cc2cn(Cc3ccccc3)nc2-c2cc3ccccc3o2)C1` (stereo unspecified), the inhibition is 15.3% (inactive).

`COc1ccc(C(C)=O)c2c(O)cccc12`: the inhibition is 56.5% (active).

For `O=C(Nc1cc(S(=O)(=O)N2CCOCC2)ccc1N1CCOCC1)c1ccc(S(=O)(=O)N2CCCCC2)cc1`, the inhibition was -10.7% (inactive).

Take `COCCN1CCCC(CNCc2cn(C)nc2-c2ccc(Oc3ccccc3)cc2)C1` (stereo unspecified): the inhibition was 10.6% (inactive).

In the case of `Cc1ccc2nc(N3CCN(c4ccccc4)CC3)c(C=O)c(=O)n2c1`, the inhibition was 50.4% (active).

Take `CC(C)(CO)Nc1ccc([N+](=O)[O-])cc1[N+](=O)[O-]`: the inhibition was 0.9% (inactive).

For `CC(=O)N=Cc1c(C)c(C#N)c(=O)n(C)c1O`, the inhibition was 53% (active).

For `Cc1cc(/C=C2\SC(N)=NC2=O)c(C)n1-c1ccc(F)cc1`, the inhibition was 32.4% (inactive).

For the molecule `CCCC(=O)NC(c1ccccc1OC)c1ccc2cccnc2c1O` (stereo unspecified), the inhibition was 39.5% (inactive).

Take `Nc1cc(=O)[nH]c(SCc2nnc(-c3ccccc3)o2)n1`: the inhibition was -0.3% (inactive).

For `O=c1c(-c2ccccc2)nc(-c2ccccc2)cn1O`, the inhibition is 3.4% (inactive).

Regarding `CN1CCN(c2ccccc2NC(=O)c2sc3ccccc3c2Cl)CC1`, the inhibition is 62.3% (active).

For `Cc1ccc2cn[nH]c2c1N`, the inhibition is 58.3% (active).

Consider `CNC(=O)c1[nH]cnc1C(=O)N[C@@H](Cc1ccccc1)C(=O)OC(C)(C)C`, for which the inhibition is 2.7% (inactive).

`Cc1cc(NC(=O)COC(=O)c2ccco2)no1`: the inhibition is -0.8% (inactive).

As for `CC(C)Cc1nc2oc3c(N4CCN(CCO)CC4)ncnc3c2c2c1CCCC2`, the inhibition is 2% (inactive).

As for `CCCCCCCCCCCCCCCC[n+]1cccc2ccccc21`, the inhibition is -9.4% (inactive).

On to `O=C1c2ccccc2C(=O)c2c1ncn2-c1ccccc1`, for which the inhibition was 59.1% (active).

As to `Nc1ccccc1C(=O)N1CCCC1`, the inhibition is 8.2% (inactive).

Take `CCCCOC(=O)c1ccc(S(N)(=O)=O)o1`: the inhibition was -1.2% (inactive).

Take `CC1(C)CC(=O)C2=C(C1)NC(=O)NC2c1ccccc1` (stereo unspecified): the inhibition is -2.6% (inactive).

On to `CCOC(=O)c1c(C)oc2c1c(C(c1ccccc1)N1CCOCC1)c(O)c1ccccc12` (stereo unspecified), for which the inhibition was 30.5% (inactive).

Take `Cc1cccc(-n2[nH]c3c4c(ccc3c2=O)C(=O)c2ccccc2C4=O)c1`: the inhibition was 26.4% (inactive).

`c1ccc(Nc2cccc(Nc3ccccc3)c2)cc1`: the inhibition was 29.3% (inactive).

Regarding `O=S(=O)(c1ccccc1)N1CCN=C1SCc1ccccc1`, the inhibition was -2.3% (inactive).

For `COc1cc(/C=C(\C#N)c2nc3ccccc3n2C)cc(OC)c1O`, the inhibition was 57% (active).

Regarding `COc1ccc(C(=O)OC2CCN(c3ncc(C(F)(F)F)cc3Cl)CC2)cc1`, the inhibition is 54.2% (active).

Turning to `Cc1ccc2cccc(N)c2n1`, the inhibition is 56.5% (active).

Turning to `O=C1CN(CC(=O)Nc2cccc(Cl)c2Cl)c2ccccc2N1`, the inhibition is -43.6% (inactive).

For `CNc1nc2ccccc2n1N`, the inhibition was -3.8% (inactive).

On to `COc1ccc(NC(=O)c2ccco2)cc1S(=O)(=O)N1CCOCC1`, for which the inhibition was -7.3% (inactive).

As for `CCOC(=O)c1nn(-c2ccc(C)cc2)cc1O`, the inhibition is 1.2% (inactive).

`CC(=O)N1C(=O)C2(C(C#N)=C(N)Oc3cc(C)oc(=O)c32)c2ccccc21` (stereo unspecified): the inhibition is 11% (inactive).

As for `Cc1ccc(SCCC(=O)NCCSCc2ccccc2C)cc1`, the inhibition is 8.3% (inactive).

As to `CCN1CC=C2C(C#N)=C(N)C(C#N)(C#N)C(CCc3ccccc3)C2C1` (stereo unspecified), the inhibition was 52.5% (active).

For the molecule `COc1ccc2nc3ccccc3nc2c1NC(=O)c1ccccc1Cl`, the inhibition was 51.5% (active).

Take `Cn1c2c(c(=O)n(C)c1=O)[C@@H]1c3c(ccc4ccccc34)OC[C@@H]1CO2`: the inhibition was -2.5% (inactive).

`C=CCn1c(SCC)nc2sc3c(c2c1=O)CCc1ccccc1-3`: the inhibition is 5.8% (inactive).

As to `COCCCNC(=S)Nc1cccc2ncccc12`, the inhibition was 54.4% (active).

For `O=C(O)C1Sc2[nH]c(=O)sc2C2c3ccc(O)cc3OC(=O)C12` (stereo unspecified), the inhibition was 55.1% (active).

In the case of `CCc1ccc(C2=NN(S(C)(=O)=O)C(c3cccs3)C2)cc1` (stereo unspecified), the inhibition was 3.7% (inactive).

Regarding `CN(C)C(=S)Nc1ccc2c(c1)OCO2`, the inhibition is 11.8% (inactive).

For `O=C(O)C1C2CCC(O2)C1C(=O)Nc1cccc(F)c1` (stereo unspecified), the inhibition is -3.7% (inactive).

Consider `Cc1c(C(=O)NCC2CCCO2)oc2ccc(S(=O)(=O)N3CCCCC3)cc12` (stereo unspecified), for which the inhibition is -6.8% (inactive).

Regarding `CCn1nnnc1-c1ccc(OC)c(S(=O)(=O)Nc2ccc(C)c(C)c2)c1`, the inhibition was -3.8% (inactive).

On to `CC1CCCN(Cc2nc3c(c(=O)n(C)c(=O)n3C)n2CCc2ccccc2)C1` (stereo unspecified), for which the inhibition is 5.2% (inactive).

With `N#CC1=C2SCN(Cc3ccco3)CN2C(=O)CC1c1c(F)cccc1Cl` (stereo unspecified), the inhibition was -26.5% (inactive).

In the case of `CCc1ccc(NC(=O)CC2C(=O)Nc3c2c(=O)n(C)c(=O)n3C)cc1` (stereo unspecified), the inhibition was 2.9% (inactive).

`Cn1c(/C(C#N)=C/c2ccncc2)nc2ccccc21`: the inhibition was 30.7% (inactive).

For `CC1=C/C(=N\OC(=O)/C=C/c2ccccc2)C(C)=CC1=O`, the inhibition is 8.4% (inactive).

In the case of `C=CCSC1=N/C(=C\c2cc(OCC)c(OC(C)=O)c([N+](=O)[O-])c2)C(=O)S1`, the inhibition is 38.8% (inactive).

As to `Oc1cccc(/C=N/Nc2cc(N3CCCC3)nc(N3CCCC3)n2)c1`, the inhibition is 59.8% (active).

Regarding `CCOc1cc(/C=C2\C(=O)N(c3ccc(C(N)=O)cc3)N=C2C)ccc1OC(=O)c1cccs1`, the inhibition is 61.4% (active).

For the molecule `COC(=O)c1[nH]c2ccccc2c1NC(=O)CNC1CCCCC1`, the inhibition was 11.8% (inactive).

As to `CC(C(=O)Nc1ccncc1)(c1ccccc1)c1ccccc1`, the inhibition is 10.8% (inactive).

With `O=c1[nH]n(-c2ccccc2)c(=O)c2ccccc12`, the inhibition was -0.9% (inactive).

Turning to `CC(C)c1ccc(C2CC(=O)N3CN(C)CSC3=C2C#N)cc1` (stereo unspecified), the inhibition was 28.9% (inactive).

In the case of `Cc1ccc(/C(C#N)=C\c2ccc(N3CCOCC3)o2)cc1`, the inhibition was 14.1% (inactive).

Regarding `Cc1ccc(C)n1-c1ccccc1N1CCCCC1`, the inhibition was -1.9% (inactive).

For the molecule `COc1ccc(CCNC(=O)CS(=O)(=O)c2cn(CC(=O)N3CCOCC3)c3ccccc23)cc1OC`, the inhibition is 51.4% (active).

Turning to `Cc1ccc2c(C)[nH]c(=O)cc2c1`, the inhibition was 8.1% (inactive).

For `CCCn1nnc(NC(=O)c2ccc(OCC)c(Cl)c2)n1`, the inhibition is 2% (inactive).

As to `CN(C(=O)CSc1nnc(-c2ccc(F)cc2)c2ccccc12)C1CCS(=O)(=O)C1` (stereo unspecified), the inhibition was -14.8% (inactive).

Turning to `Cc1ccc(S(=O)(=O)n2cnc3ccccc32)c(C)c1`, the inhibition was 81.3% (active).

For `Cc1ccccc1N=Cc1c(O)n(-c2nccs2)c(=O)c2ccccc12`, the inhibition is 16.2% (inactive).

`CCOc1ccc(S(=O)(=O)Nc2ccc(O)c(Sc3ncn[nH]3)c2)cc1`: the inhibition was 2.5% (inactive).

Take `Cc1cc(NC(=O)CSc2nnc(C3CC3)n2-c2ccccc2)no1`: the inhibition was -7.9% (inactive).

Take `CC1(C)C(=O)NCCN1C(=O)CCCC(=O)O`: the inhibition was 2.6% (inactive).

In the case of `CC(C)NC(=O)COc1ccccc1C#N`, the inhibition was -4.6% (inactive).

Regarding `c1ccc(-c2cc3nccc(-c4ccccn4)n3n2)cc1`, the inhibition is 61.5% (active).

Turning to `Cc1ccc(C=Nc2ccccc2C(N)=O)cc1`, the inhibition is 0.6% (inactive).

Take `CCN(c1ccccc1)S(=O)(=O)c1ccc2[nH]cc(C(=O)N3CCOCC3)c(=O)c2c1`: the inhibition was 8.3% (inactive).

Take `O=[N+]([O-])c1ccc(Cl)cc1Sc1ccccn1`: the inhibition was 2.7% (inactive).

As for `O=C(Cc1ccc(Cl)cc1)N/N=C/c1cccs1`, the inhibition was 15.1% (inactive).

For `O=S1(=O)N=C(N2CCc3ccccc3C2)c2ccccc21`, the inhibition was -8.5% (inactive).

As to `O=c1c2c(nc3n1CCCCC3)-c1ccccc1CC21CCCCC1`, the inhibition was 1.4% (inactive).

For the molecule `Cc1ccccc1NC(=O)c1oc(=O)c2ccccc2c1-c1ccccc1`, the inhibition is -3.9% (inactive).

Turning to `COc1cccc(CN2CCN(Cc3cc(OC)c(OC)cc3[N+](=O)[O-])CC2)c1`, the inhibition was 53.2% (active).

Take `Cn1c(=O)[nH]c(=O)c2c1nc(N1CCCC1)n2CC(O)COc1ccccc1` (stereo unspecified): the inhibition was 3.3% (inactive).

In the case of `Cn1cc(S(=O)(=O)CC(=O)Nc2ccc3c(c2)OCO3)c2ccccc21`, the inhibition is 25.7% (inactive).

`CCOc1ccc(NCCC#N)cc1`: the inhibition is 2.3% (inactive).

As to `O=C(COC(=O)c1ccncc1)Nc1cc(Cl)c(Cl)cc1Cl`, the inhibition is 3.3% (inactive).

Regarding `COc1cc(NC2=CC(=O)CC(C)(C)C2)cc(OC)c1OC`, the inhibition is 9.2% (inactive).

For `CCCSc1cc(=O)n(-c2ccc(F)cc2)nc1C(=O)OCC`, the inhibition was -6% (inactive).

As to `CN(C)c1ccc(C(CNS(=O)(=O)c2ccc3ccccc3c2)c2c[nH]c3ccccc23)cc1` (stereo unspecified), the inhibition is 13.6% (inactive).

Take `Cc1cc(N2CCN(C)CC2)nc2ccc(NC(=S)N3CCOCC3)cc12`: the inhibition is 23.9% (inactive).

Take `Oc1ccc2ccccc2c1CN1CCCC1`: the inhibition was 67.8% (active).

As to `O=C(N/N=C/c1coc2ccccc2c1=O)c1cn(-c2ccccc2)nc1-c1ccc(F)cc1`, the inhibition is -12.2% (inactive).

For `COCCNC(=O)C1CCCN(c2nn3c(=O)cc(C)nc3s2)C1` (stereo unspecified), the inhibition is 7.2% (inactive).

Regarding `COc1ccc(C(=O)CN(Cc2ccccc2)C2=NCCS2)cc1`, the inhibition was -4.2% (inactive).
